# Source: PubChem (National Center for Advancing Translational Sciences (NCATS))
# TRHR PAM – allosterically enhances the human TRH receptor; AID 493056; TRHR cells, fluo-8 calcium fluorescence, EC20 TRH enhancement; P34981; enhancement, % at 2 µM; hit rate 0.66% among 360,000; in the data active means enhancement above about 30%; further: 0% is about no effect
#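 TRHR-expressing cells loaded with fluo-8 calcium dye were read kinetically (ex 480/em 530) during compound addition, then stimulated with an EC20 of TRH (10 nM final). Enhancement of the Gq-mediated intracellular calcium response was scored.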
# D1 antagonist – blocks dopamine activation of the human D1 receptor; hit rate 3.2% among 360,000; HEK293 TREx D1 cells, calcium flux, dopamine EC80; stronger effect = lower value; activity change, negative = inhibition, % at 10 µM; in the data active means activity change below about -30%; further: on the % scale 0 is the no-effect control and ±100 the full control effect
# Target sequence (P21728 whole entry, looked up): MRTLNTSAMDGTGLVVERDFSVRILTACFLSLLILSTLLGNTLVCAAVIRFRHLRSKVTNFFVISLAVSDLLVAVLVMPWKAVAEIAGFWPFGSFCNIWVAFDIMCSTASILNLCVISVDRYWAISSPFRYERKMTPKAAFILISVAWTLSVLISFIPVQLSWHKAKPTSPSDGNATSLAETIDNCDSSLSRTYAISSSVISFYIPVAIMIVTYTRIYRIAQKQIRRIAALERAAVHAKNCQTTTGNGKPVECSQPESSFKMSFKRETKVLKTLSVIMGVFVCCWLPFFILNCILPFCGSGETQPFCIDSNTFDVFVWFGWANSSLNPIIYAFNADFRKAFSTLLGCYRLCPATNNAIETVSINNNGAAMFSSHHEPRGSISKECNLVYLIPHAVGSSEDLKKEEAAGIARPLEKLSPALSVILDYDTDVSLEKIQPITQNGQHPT
#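 Calcium flux readout: force-coupled, inducible Hek293 Trex D1 line, cells induced overnight at 30 C with tetracycline, dye-loaded 30–90 min at RT. Antagonism scored against EC80 dopamine challenge given 180 s after compound.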
# TRHR agonist – TRH receptor (human) agonism; P34981; TRHR cells, calcium flux fluo-8, FDSS agonist mode; activation, % at 2 µM; hit rate 0.18% among 360,000; further: 0% is about no effect
#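 In this calcium-flux screen, cells bearing human TRHR are dye-loaded with fluo-8, baselined for 10 cycles, then exposed to library compounds; positive kinetic calcium responses during the agonist phase mark hits, with TRH as control.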
# D1 potentiator – human D1 dopamine receptor positive modulation | P21728 | HEK293 TREx D1 cells, calcium flux, dopamine EC20 potentiation | potentiation, % at 10 µM | hit rate 0.036% among 360,000; in the data active means potentiation above about 30%; further: 0% is about no effect
# D1 ag – activates the human D1 dopamine receptor; activation, % at 2 µM; hit rate 1% among 360,000; AID 504660; HEK293 T-REx D1 cells, calcium flux, agonist mode; further: 0% is about no effect
#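 Tetracycline-induced HEK293 TREx D1 cells, force-coupled to calcium signalling, were dye-loaded with a no-wash calcium kit. Compound was pin-added after a 10 s baseline. Fluorescence was read kinetically at 1 cycle/s for 180 s, with calcium rises flagged as agonism.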
# * hit, by the source's call; nt = no result shown. This is a sample that favours compounds with a hit; in the whole collection about 4.7% have one here. Unless noted, no stated cut-off is given here; in the data, active means activation above about 30%; inactive means the rest.
SMILES,TRHR PAM,D1 antagonist,TRHR agonist,D1 potentiator,D1 ag
Cn1cc(S(=O)(=O)N2CCc3ccccc32)cc1C(=O)Nc1ccc(C(F)(F)F)cc1,6,-6,0,-1,1
CCc1ccccc1N(CC)C(=O)CCc1nc(-c2ccc(C)cc2)no1,3,-3,0,-7,34*
O=C(c1ccco1)N1N=C(c2ccc(Br)cc2)CC1(O)C(F)(F)F (centres undefined),19,-46*,1,-5,6
Cc1cccc(CCNC(=O)C2CCCN(c3cnccn3)C2)c1 (centres undefined),-13,-1,-1,-1,-1
O=C(Nc1ccc(S(=O)(=O)NCc2ccccc2)cc1)Nc1ccc2c(c1)OCO2,3,-40*,1,-10,8
COc1ccc(CNC(=O)Cc2c(C)c3c(O)cc(C)cc3oc2=O)cc1,1,2,0,-1,2
Cc1cc(C(=O)N2CCCC(N3CCN(Cc4ccc5c(c4)OCO5)CC3)C2)n[nH]1 (centres undefined),3,18,0,-6,2
COc1ccc(S(=O)(=O)NCCc2cn3ccsc3n2)cc1,-3,-45*,0,-4,1
Cc1cc(C)nc(CCNC(=O)c2cc(COc3ccc(F)cc3F)on2)n1,0,-34*,-1,2,1
CCOC(=O)c1c(C)oc2nc(C)nc(Nc3cc(C)cc(C)c3)c12,7,1,1,0,1
CC(Sc1ncc(S(=O)(=O)c2ccc(C(C)C)cc2)c(N)n1)C(=O)Nc1ccccc1 (centres undefined),6,-11,1,1,6
CCSc1oc(-c2ccc(F)cc2)nc1S(=O)(=O)c1ccc(C)cc1,-1,7,1,1,21
O=Cc1ccc(-c2ccc(F)cc2)o1,5,-3,0,8,0
COc1ccc(C(=O)N2CCN(CCNC(=O)C(=O)Nc3ccc(F)cc3)CC2)cc1OC,-5,15,0,-3,-3
Cc1ccccc1C(=O)Nc1ccc(C(=O)NNC(=O)CCCOc2ccc(Cl)cc2Cl)cc1,2,-39*,0,-4,3
Cc1ccc(S(=O)(=O)N2CCOC23CCN(C(=O)c2cc(Cl)ccc2Cl)CC3)cc1,-4,-25,0,-9,7
CC(C)c1nc2ccc(C(=O)NCCCN3CCN(c4cccc(Cl)c4)CC3)cc2o1,4,-45*,0,-5,7
CC(C)NC(=O)/C(C#N)=C\c1ccc(N(C)C)o1,2,-5,-1,3,3
Cc1ccccc1C(=O)N1CCN(c2ccc(NC(=O)c3cccnc3)cc2)CC1,2,-19,0,-11,1
Cc1onc(-c2ccccc2)c1C(=O)OCC(=O)Nc1cccc(Cl)c1,-6,2,2,nt,47*
COc1ccccc1CNC(=O)CC(C)C,3,-32*,1,-7,4
Cn1c(=O)oc2cc(S(=O)(=O)N3CCc4ccccc43)ccc21,-7,5,3,-6,38*
O=C(CSc1nc2ccccc2c(=O)n1-c1ccc(F)c(Cl)c1)Nc1cccc(S(=O)(=O)N2CCOCC2)c1,-4,-11,2,-3,5
CCOC(=O)C1(CC2CCCCO2)CCN(C(=O)Nc2ccccc2)CC1 (centres undefined),9,2,0,-2,-1
CCOC(=O)N1CCN(C(=O)C(C)N(c2ccc(Oc3ccccc3)cc2)S(C)(=O)=O)CC1 (centres undefined),-7,-4,0,-8,10
SMILES,TRHR PAM,D1 antagonist,TRHR agonist,D1 potentiator,D1 ag
Cc1oc2ccc(O)c(CN(C)Cc3ccccc3)c2c1C(=O)Nc1ccccc1,13,-44*,-1,-4,-2
O=C1OC2(c3ccccc31)c1cc(I)c(O)c(I)c1Oc1c2cc(I)c(O)c1I,-10,-42*,242*,-1,411*
CCCn1c2ccccc2c2cnn(CC(=O)NCCc3ccc(OCC)cc3)c(=O)c21,-12,6,-1,7,1
Fc1ccccc1-c1nc(N2CCN(c3cccc(Cl)c3)CC2)c2ccccc2n1,-3,10,1,0,3
O=C(NC1CCCC1)c1ccc(CS(=O)(=O)Cc2ccccc2F)o1,1,-42*,0,-1,2
O=[N+]([O-])c1ccc(N2N=C(c3ccccc3)CC2c2ccccc2O)cc1 (centres undefined),13,2,24,-9,63*
COc1ccc(NC(=O)CCCSc2nc(-c3ccco3)cc(C(F)(F)F)n2)cc1,2,6,1,-4,5
COC(=O)c1ccccc1NC(=O)Cn1c(=O)n(CCC(=O)NCc2ccc3c(c2)OCO3)c(=O)c2ccccc21,4,5,0,2,6
CCOC(=O)CN1C(=O)S/C(=C/c2ccc(N3CCCCC3)o2)C1=O,-1,11,22,-2,55*
COc1ccc(CN(C(=O)c2snc(C(N)=O)c2N)C(C(=O)NC2CCCC2)c2ccc(OC)cc2)cc1 (centres undefined),7,10,-1,-5,9
CCOC(=O)c1ccc(N2C(=O)c3n[nH]c(-c4ccco4)c3C2c2ccc(F)cc2)cc1 (centres undefined),7,26,5,3,12
c1ccc(-c2nnc(CN3CCN(c4ccccn4)CC3)o2)cc1,5,-4,1,-1,2
Nc1nonc1C(=O)NCCNC(=O)c1cccc(Cl)c1,-2,2,0,-4,1
O=C(CN1C(=O)NC2(CCCCC2)C1=O)Oc1ccc2c(C(F)(F)F)cc(=O)oc2c1,1,3,19,0,51*
CC1CCCN(C(=O)CSCC(=O)Nc2nc(-c3cccs3)cs2)C1 (centres undefined),-5,-84*,3,nt,12
O=C(Nc1cc(Cl)ccn1)C1CCN(S(=O)(=O)c2cccs2)CC1,0,-31*,0,-15,5
Clc1ccc(CNc2ncnc3onc(-c4ccc(Cl)cc4)c23)cc1,14,15,1,-5,9
COCCN1CCN(Cc2cn(C)nc2-c2cccc(Cl)c2)CC1,-2,5,0,-5,0
CSc1cccc(NC(=O)C2CCN(S(=O)(=O)c3ccc4c(c3)CCCN4C(=O)C3CCC3)CC2)c1,-5,-48*,0,-4,3
CC(C)(C)NC(=O)CSc1nc(-c2ccc(F)cc2)cs1,-2,3,-2,0,2
COc1cc(OC)cc(C(=O)NC(=S)NNC(=O)[C@H]2C[C@@H]2c2ccccc2)c1,-1,-9,7,-3,88*
NC(=O)c1oc2ccccc2c1NC(=O)C1CCCCC1,38*,7,0,-5,0
COc1cc2[nH]c(=O)n(CCC(=O)N3CCN(c4ccc(Cl)cc4)CC3)c(=O)c2cc1OC,3,-3,0,0,2
Cc1cc(=O)[nH]c(Cc2ccc(OC(C)C)cc2)n1,3,-76*,0,-4,1
